Experimental data published in PubChem BioAssay AID651812 (National Center for Advancing Translational Sciences (NCATS), 2012).
Hit rate of the full screen: of about 2,100 compounds, about 650 (31%) were called active. Inconclusive results (about 16%) are left out. Calls come from the whole dose curve; as a rule, active = well fitted inhibition curve with a large enough effect; inconclusive = small, poorly fitted or top-dose-only effect; inactive = flat fitted curve, though single readings scatter. This is one part of the list.

Experiment: qHTS for inhibitors of Vif-A3G interactions: Cherry picks; note: nearly all actives have a fitted effect of over 80% in size
Conditions: HeLa A3G-eYFP + Vif (tagged APOBEC3G with the HIV-1 protein that degrades it), 24 h; Potency: eYFP fluorescence increase; series mostly up to 36.9 µM
Excerpt: The recent discovery and characterization of host restriction factors, which provide a potent defense to invading retroviruses, has provided new targets for antiviral drug development. APOBEC3G (A3G) and APOBEC3F (A3F) are potent cytidine deaminases that block HIV-1 replication; HIV-1 expresses the Vif protein, which counteracts A3G and A3F by binding to them and inducing their proteasomal degradation. The Vif-A3G and Vif-A3F interactions provide two potential targets for development of small molecules which can interfere with the ability of Vif to degrade A3G or A3F. […] To identify inhibitors that can interfere with Vif mediated degradation of A3G and A3F, we have developed Hela cell lines that stably express A3G or A3F tagged with eYFP at the C-terminal end (A3G-eYFP or A3F-eYFP, respectively) and Vif. In the absence of an inhibitor, Vif induces degradation of A3G-eYFP and A3F-eYFP, and the cells are not fluorescent. In the presence of an inhibitor, it is expected that Vif will be unable to degrade A3G-eYFP and/or A3F-eYFP, resulting in an increase in yellow fluorescence. In this assay, Vif A3G was screened against the cherry picks ordered from the MLSMR. NIH Chemical Genomics Center [NCGC] NIH Molecular Libraries Probe Centers Network [MLPCN] MLPCN Grant: MH093245 Assay Submitter (PI): Vinay Pathak, National Cancer Institute
A3G-Vif cells were harvested from T225 flask and resuspended in phenol free OPTI-MEM medium with 5% FBS. Then 5 uL of 140,000 cells/mL resuspended cells was dispensed into each well of low base Aurora COC 1,536-well plates (black walled, clear bottom) using a Multidrop Combi dispenser. After overnight culture at 37 deg C with 5% CO2, a total of 23 nL of compounds at 5 selected concentrations from the NPC or positive control (2 mM stock of MG132) in DMSO was transferred to each well of the assay plate using a pintool (Kalypsys, San Diego, CA), and the plates were further incubated at 37 deg C with 5% CO2 for 24 hours. After that, the plates were measured on Acumen Explorer (TTP Lab Tech). The fluorescence was detected by 488 nm/Ex and […].
Potency is the fitted concentration of half-maximal effect.

Potency, active:
COCCN1C(=O)/C(=C/c2ccc(N3CCCC3)cc2C)SC1=S 2.59 µM
Cc1cc(-c2ccccc2)c2c3c(c(-c4ccccc4)n2n1)c(=O)n(C)c(=O)n3C 18.4 µM
COC(=O)c1sc2cc([N+](=O)[O-])cc(SCC(C)C)c2c1N 16.4 µM
CCc1ccc(NC(=O)/C(C#N)=C/c2cc3ccc(C)cc3nc2N2CCOCC2)cc1 14.6 µM
CC[N+](C)(C)c1ccc(/C=C/c2ccncc2)cc1 20.6 µM
CCCN1C(=O)S/C(=C\c2ccc(N3CCOCC3)o2)C1=O 4.44 µM
CCCCNc1c(-c2ccc(SC3CCCCC3)cc2)nc2cnccn12 2.8 µM
COc1cc(/C=C(/C#N)c2nc3ccccc3[nH]2)ccc1OCC(=O)Nc1ccccc1C(C)C 16.4 µM
Cc1cccc2cc(C#N)c(SCC(=O)N3CC(=O)Nc4ccccc43)nc12 17.7 µM
CCN(CC)c1ccc(/C=C/C2=C3C=CC=CC3NC=C2)cc1 (stereo not drawn) 18.4 µM
CCSC1=N/C(=C\C=C2/Oc3ccccc3N2CC)C(=O)S1 14.6 µM
CCCCN1C(=O)C2Cc3c([nH]c4ccccc34)CN2C1=S (stereo not drawn) 14 µM
Oc1sc(C=Nc2ccc(F)cc2)c2ccccc12 2.91 µM
Cc1ccccc1N1C(=O)c2cccc3c(N(C)CCO)ccc(c23)C1=O 20.6 µM
O=C1c2cccc3c([N+](=O)[O-])ccc(c23)C(=O)N1c1ccccn1 5.8 µM
N#Cc1ccc(/C=C\c2nccc3c2[nH]c2ccccc23)cc1 14 µM
COc1ccc2c(c1)c1nc3ccccc3nc1n2CC(=O)OC(C)C 3.66 µM
Cc1cc(/C=C2\SC(=S)N(Cc3ccco3)C2=O)c(C)n1-c1cccnc1 23.1 µM
Oc1sc(C=Nc2ccccc2)c2ccccc12 16.4 µM
O=C(O)c1cc(-c2ccc(/C=C3/SC(=S)N(Cc4ccccc4)C3=O)o2)ccc1Cl 18.4 µM
CCOC(=O)C1=C(Cc2ccc(Cl)cc2)C(=O)c2ccccc2C1=O 16.4 µM
Cc1cc(NC(=O)/C(C#N)=C/c2ccc(-c3ccc(SC(F)F)cc3)o2)n(-c2ccccc2)n1 10.3 µM
COc1ccc(O)c(C(=O)c2coc(=N)c(C(=O)Nc3ccc(SC(F)F)cc3)c2)c1 23.1 µM
Cc1ccc(CNC(=O)c2cccc3c2C(=O)c2ccc(N4CCC(C)CC4)cc2S3(=O)=O)cc1 20.6 µM
CCc1ccc(NC(=O)c2sc3nc(C)c(C(=O)Nc4ccc(C)cc4C)c(-c4ccco4)c3c2N)cc1 23.1 µM
Cc1ccc2nccc(/C=C/c3ccc(N(C)C)cc3)c2c1 16.4 µM
Cc1ccc2nc(/C(C#N)=C/c3ccc(-c4ccccc4C(=O)O)o3)[nH]c2c1 3.26 µM
CC(NC(=O)/C(C#N)=C/c1ccc([N+](=O)[O-])o1)c1ccccc1 (stereo not drawn) 16.4 µM
COc1ccc(NC(=O)c2sc3nc(-c4ccc(OC)cc4)cc(C(F)(F)F)c3c2N)cc1 0.731 µM
CN(C)c1ccc(/C=C/c2cc(N(C)C)nc3ccccc23)cc1 13 µM
COc1ccc2cc(-c3nc(Cl)c4c5c(sc4n3)CC(C)CC5)c(=O)oc2c1 (stereo not drawn) 4.11 µM
Cc1sc(-c2cc3c([nH]c2=O)CC(c2ccccc2)CC3=O)nc1-c1ccc(Cl)cc1 (stereo not drawn) 20.6 µM
COc1cc(/C=N\Nc2ccc([N+](=O)[O-])cc2)ccc1OCC(=O)Nc1ccc(C)c(C)c1 8.2 µM

Potency, inactive:
COC(=O)C1=C(C)N(Cc2ccco2)C(=O)/C1=C\c1ccc([N+](=O)[O-])cc1
Cc1c(Cl)cccc1NC(=O)c1oc2ccc(S(=O)(=O)N3CCC4(CC3)OCCO4)cc2c1C
CCCCN1C(=O)/C(=C/C=C2/CC(C)(C)CN2C)SC1=S
COc1ccc(NC(=O)CN2C(=O)C3(SCC(=O)N3c3ccccc3)c3ccccc32)cc1Cl (stereo not drawn)
C=C1C(=O)O[C@@H]2[C@H]1[C@@H](OC(=O)/C(C)=C/C)C/C(C)=C\C(=O)/C=C(\C)[C@@H]2O
CCCCN(C(=O)c1ccc([N+](=O)[O-])s1)c1c(N)n(CCCC)c(=O)[nH]c1=O
CCn1ncc(/C=N\NC(=O)c2csc3ccccc23)c1C
Cc1ccccc1C1CC(c2cccs2)=NN1S(C)(=O)=O (stereo not drawn)
COc1cccc(C2=CC(c3cccs3)n3nnnc3N2)c1 (stereo not drawn)
CCOC(=O)C1=C(C)N=c2sc(=Cc3cc(Cl)c(OCC(=O)O)c(Cl)c3)c(=O)n2C1c1cccc(OC)c1 (stereo not drawn)
CSc1nsc(/C=C/Nc2ccc(F)cc2)c1C#N
COc1ccc(C)cc1Nc1c2c(nc3ccccc13)CCC2
CCN(CC)c1ccc(/C=N/N=C(N)N)c(O)c1
FC(F)(Cl)c1nnc2ccc(Cl)nn12
O=Cc1s/c(=N\S(=O)(=O)c2ccccc2)n(CCCCl)c1Cl
O=C(N/N=C/c1ccc([N+](=O)[O-])o1)c1cn2ccc3ccccc3c2n1
Cc1ccccc1NC(=O)CSc1nc2cc3c(cc2cc1C)CCC3
C/C(CCc1ccc2c(c1)OCO2)=N\NC(=S)NC(C)C
COC(=O)/C(=C\Nc1ccc(Cl)cc1Cl)NC(=O)c1ccc(OC)cc1
CC1=C(n2nnc3ccccc32)C(c2ccccc2)C(C#N)=C(N)O1 (stereo not drawn)
Cc1ccc(C(=O)NN(C)c2nc3ccccc3nc2C(F)(F)F)cc1
CCc1ccc2nc(N(CCCN(C)C)C(=O)c3ccc(S(=O)(=O)N(C)C4CCCCC4)cc3)sc2c1
Cc1ccc2nc(NC(=O)CN(C)S(=O)(=O)c3cccc4nsnc34)sc2c1
O=C(N/N=C/c1ccsc1)c1cc(-c2cccs2)nc2ccccc12
Cc1cc(C)c(C(=O)N(CCN(C)C)CC2CCCN(Cc3ccccc3F)C2)o1 (stereo not drawn)
Cn1cccc1/C=C1\SC(=Nc2ccccc2)NC1=O
Cc1c(C)n(Cc2ccccc2)c2ccc(C(=O)NCc3ccco3)cc12
C=CCOC(=O)C1=C(C)NC(C)=C(C(=O)OCC=C)C1c1cn(-c2ccccc2)nc1-c1ccco1
CC1(C(=O)NCc2ccccc2)Cc2c(-c3ccc(C(N)=O)cc3)ccnc2O1 (stereo not drawn)
c1cncc(-c2nc(NCc3cccs3)c3ccccc3n2)c1
CCOC(=O)c1c(-c2ccc(OC)cc2)csc1/N=C/C1=C(O)CCCC1=O
FC(F)(F)c1ccccc1NC(=S)NN=C1CCCCCC1
O=C(CN1c2cccc3cccc(c23)S1(=O)=O)Nc1ccc(S(=O)(=O)N2CCOCC2)cc1
O=C(COC(=O)C12CC3CC(CC(Cl)(C3)C1)C2)N1CCCCC1
C=C(C)CNC(=S)NNC(=O)c1ccco1
CN1C2=CC=CC=CC2=[N+](C)C12C([N+](=O)[O-])=CC(=[N+]([O-])[O-])C=C2[N+](=O)[O-] (stereo not drawn)
COCCNC(=S)NN=C1CCCCCC1
CCN1C/C(=C/c2cccc([N+](=O)[O-])c2)C(=O)/C(=C/c2cccc([N+](=O)[O-])c2)C1
COc1ccc(N/C=C/C(=O)c2cc(OC)c(OC)c(OC)c2)cc1
Cc1ccc2c(c1C)NC(=O)CC(c1ccccc1O)=N2
COc1ccc(S(=O)(=O)N2c3ccccc3OCC2CC(=O)O)cc1 (stereo not drawn)
Cc1cccc(Cn2c(=O)n(CCCC(=O)NCc3ccco3)c(=O)c3ccccc32)c1
CCOc1ccc(-n2nnnc2SCC(=O)c2ccccc2)cc1
Cc1cc(N)cc(C)c1-c1c(Br)cc(N)cc1Br
CC(NC1=CC(=O)c2cccnc2C1=O)C(O)c1ccccc1 (stereo not drawn)
S=C(NN=Cc1ccccn1)Nc1ccccn1
COc1ccc(-c2nc3c4ccccc4ccn3c2Cc2ccsc2)cc1OC
c1ccc(N=NC2=NN(c3ccccc3)CS2)cc1
CCOc1ncccc1C(=O)NCc1ccc(OC)cc1
COc1ccc(C(=O)c2cc([N+](=O)[O-])ccc2N2CCCC2)cc1
Nc1cccc(CCc2nc3cc4ccccc4cc3[nH]2)c1
CC1(C(=O)NCc2ccc(F)c(F)c2)Cc2c(-c3cccc(C(N)=O)c3)ccnc2O1 (stereo not drawn)
COc1cc(-c2noc(C)c2/C=C/c2ccc(OC(C)=O)cc2)cc(OC)c1OC
CN(C)c1ccc(Nc2nc3ccccc3n3nnnc23)cc1
Cc1ccc(C2=NN(C(=O)c3cccs3)C(c3ccccc3O)C2)cc1 (stereo not drawn)
COc1cc(C(=O)Nc2ccc3c(c2)ncn3C)cc(OC)c1OC
Cc1ccc(C)c(N2CCN(C(=O)c3cccn4c(=O)c5sccc5nc34)CC2)c1
CCOC(=O)c1[nH]c(C)c(C(=O)Nc2ccccc2C)c1C
CC(=O)Nc1ccc(S(=O)(=O)Nc2nc3ccccc3nc2Sc2nncn2C)cc1
N#C/C=C/N1CCN(C(=O)c2ccco2)CC1
COc1ccc(/C=N/NC(=O)c2ccccc2Cl)cc1CSc1nc2ccccc2s1
CSC1=NC(C(Cl)(Cl)Cl)N=C(c2ccccc2)N1 (stereo not drawn)
CCOc1ccccc1C1CC(=O)NC2=C1C(=O)CCC2 (stereo not drawn)
COc1ccc(S(=O)(=O)NCc2ccccn2)cc1NC(=O)c1ccccc1
O=C1OCC2=C1C(c1ccc3c(c1)OCO3)c1cc3c(cc1O2)OCO3 (stereo not drawn)
